Laboratory results from PubChem BioAssay.
Note: test concentration not given here.

Test: basal RPMI8226 viability, no added stimulus, profiling panel, cell-based, calcein-AM fluorescence, 48 h, PK04 Diversity Set (AID 1166);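 note: cells grown under basal conditions without added stimulus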
Details: RPMI8226 myeloma viability, higher = more signal
In the case of `COc1ccc([Si](C)(C)[C@@H]2[C@@H](CCO)O[C@]3(C(=O)N(Cc4ccccc4)c4ccc(N5CCCCC5=O)cc43)[C@H]2C)cc1`, the z-score is reported as -4.08.
`C#CCNS(=O)(=O)N(C)C` gave a z-score of -0.227.
Compound `COCCCNC(=O)[C@]1(CCS(=O)(=O)c2ccccc2)N=C(c2ccc(OCCCO)cc2)O[C@@H]1c1ccccc1` has a z-score of -0.7.
`CC(=O)NCCCC[C@@H]1NC(=O)[C@@H]2C[C@H](C(=O)NCCCC[N+](C)(C)C)[C@H](c3cccc(OCCO)c3)N2C1=O` gave a z-score of -1.95.
`CCCC[C@@H](O)C1=C(COc2ccccc2)Cn2c(=O)n(-c3ccccc3)c(=O)n2[C@H]1CO` gave a z-score of -1.02.
`C=CCOC(=O)[C@H]1[C@@H]2C(=O)O[C@@H](c3ccccc3)[C@@H](c3ccccc3)N2[C@@H](c2ccc(OCCOC(=O)[C@H]3C[C@H]4C(=O)N[C@@H](CCCCN(C)C)C(=O)N4[C@H]3c3ccc(O)cc3)cc2)[C@]12C(=O)Nc1ccccc12` showed a z-score of -0.0817.
With `C=CCNC(=O)[C@H]1[C@@H]2C(=O)O[C@@H](c3ccccc3)[C@@H](c3ccccc3)N2[C@@H](c2ccc(OCCO)cc2)[C@]12C(=O)N(C(=O)OCCOC)c1ccc(C#CC3=CCCCC3)cc12` the z-score was -2.49.
Work on `COC(=O)[C@@]1(Cc2ccccc2)[C@H]2c3cc(C(=O)N4CCCC4)n(Cc4ccc(OC(F)(F)F)cc4)c3C[C@H]2CN1C(=O)c1ccccc1` yielded a z-score of -2.47.
`COc1ccc([Si](C)(C)[C@H]2[C@H](CCn3cc(CCO)nn3)O[C@@]3(C(=O)N(Cc4cccc(N5C(=O)c6cccc7cccc5c67)c4)c4ccccc43)[C@@H]2C)cc1` gave a z-score of -4.51.
Compound `COC(=O)[C@@]1(Cc2ccc(F)cc2)[C@H]2c3cc(C(=O)N4CCCC4)n(Cc4ccccc4)c3C[C@H]2CN1C(=O)c1ccccc1` has a z-score of -4.11.
With `CCC[C@@H]1C[C@@]1(CCC)[C@@H](NC(=O)c1ccco1)c1ccc(Cl)cc1` the z-score was -4.31.
Work on `C[C@@]1([C@@H](NC(=O)c2cccs2)c2ccc(-c3ccccc3)cc2)C[C@H]1C1CCCCC1` yielded a z-score of -4.43.
Compound `O=C1O[C@H](c2ccccc2)[C@H](c2ccccc2)N2[C@H]1[C@@H](C(=O)N1CCN(c3ncccn3)CC1)[C@]1(C(=O)Nc3ccc(C#CCCO)cc31)[C@H]2c1ccccc1OCCO` has a z-score of -2.95.
Compound `C=C(COC)C(=O)CC[C@H](OC(=O)c1ccccc1-c1ccccc1C(=O)O)c1ccc(CO)o1` has a z-score of -0.0416.
With `COCC(=C=CC[C@@H](O)c1ccccc1OCCO)C[C@@H](O)c1ccccn1` the z-score was 0.211.
Compound `COC(=O)C(CC#Cc1ccc2c(c1)[C@]1(C(=O)N2)[C@H](c2ccc(OCCO)cc2)N2[C@H](c3ccccc3)[C@H](c3ccccc3)OC(=O)[C@H]2[C@@H]1C(=O)O)C(=O)OC` has a z-score of -0.247.
In the case of `COCCCNC(=O)[C@]1(Cc2ccccc2CN=[N+]=[N-])N=C(c2ccc(OCCCO)cc2)O[C@@H]1c1ccccc1CN=[N+]=[N-]`, the z-score is reported as -4.22.
In the case of `C=C(C(=O)CC[C@H](OC(=O)c1cccnc1)c1ccc(OCCO)cc1)C(C)C`, the z-score is reported as -1.75.
For `CC(C)CNC(=O)[C@@]1(C)c2ccccc2C(=O)N(Cc2ccccc2)[C@H]1c1ccc(CO)cc1`, the z-score was 0.0402.
For `CC(C)(C)OC(=O)CC[C@]1(C(=O)O)COC(c2ccc(OCCCO)cc2)=N1`, the z-score was 0.151.
With `COc1ccc([Si](C)(C)[C@@H]2[C@@H](CC(=O)N(CCO)Cc3ccccc3)O[C@]3(C(=O)N(Cc4ccc(N5CCOC5=O)cc4)c4ccccc43)[C@H]2C)cc1` the z-score was -4.21.
`CCCCC=C[C@@H](NC(=O)CCc1ccccc1)c1ccccc1` gave a z-score of -4.71.
For `C=C(/C(=C/C[C@@H](OC(=O)c1ccncc1)c1ccccc1OCCO)c1cnc2ccccc2c1)C(C)C`, the z-score was -2.45.
Work on `C=C(CCCC)/C(=C/C[C@@H](OC(=O)c1ccncc1)c1ccccc1OCCO)c1cc(C(=O)OC)ccc1OC` yielded a z-score of -3.93.
With `CC(C)N1C(=O)c2ccccc2[C@](C)(C(=O)O)[C@@H]1c1ccc(CO)cc1` the z-score was 0.0868.
Compound `COC(=O)[C@@]1(Cc2ccc(OC)cc2)[C@H]2c3cc(C(=O)N(C)C)n(Cc4cc(C)n(C)n4)c3C[C@H]2CN1C(=O)c1ccccc1` has a z-score of -1.77.

Test: basal HepG2 mitochondrial membrane potential changes, profiling panel, cell-based, JC-1 fluorescence, 24 h, 100 nL compound (AID 1167)
Details: higher = more signal
`CN(C)C(=O)[C@@]1(CCS(=O)(=O)c2ccccc2)N=C(c2ccc(OCCCO)cc2)O[C@H]1c1ccccc1CN=[N+]=[N-]` showed a z-score of 0.548.
Work on `Cc1ccc(S[C@]2(C(=O)NCc3ccccc3)CC(=O)N(C3Cc4ccccc4C3)[C@@H]2c2ccc(CO)cc2I)cc1` yielded a z-score of 0.353.
For `C=C(C)[C@@H]1CC=C(C(O)C2C=CC3C(=O)N(C4CCCCC4)C(=O)C3N2Nc2ccc(OC)cc2)CC1` (some centres not stated), the z-score was -0.227.
Compound `CC(C)(C)N1CC=CC23O[C@@H]4C=CCCOC(=O)C4[C@H]2C(=O)N(CCCO)[C@@H]3C1=O` (some centres not stated) has a z-score of -1.26.
`CN(C)C(=O)[C@]1(Cc2ccccc2N=[N+]=[N-])N=C(c2ccc(OCCCO)cc2)O[C@@H]1c1ccccc1CN=[N+]=[N-]` showed a z-score of 0.38.
For `COC(=O)[C@@]1(Cc2ccc(OC)cc2)[C@H]2c3cc(C(=O)N4CCCC4)n(Cc4ccc(C)o4)c3C[C@H]2CN1C(=O)c1ccccc1`, the z-score was -4.45.
Compound `[N-]=[N+]=NCc1ccccc1C[C@]1(C(=O)NCCN2CCOCC2)N=C(c2ccc(OCCCO)cc2)O[C@H]1c1ccccc1` has a z-score of 0.871.
For `CCCCCCC#C[Si](O[C@H](c1ccccc1)c1cn(Cc2cccc(Cl)c2)nn1)(C(C)C)C(C)C`, the z-score was 3.44.
In the case of `COCCOC(=O)N1C(=O)[C@@]2(c3cc(C#CC4(O)CCCCCC4)ccc31)[C@H](C(=O)N1CCN(c3ncccn3)CC1)[C@H]1C(=O)O[C@H](c3ccccc3)[C@H](c3ccccc3)N1[C@@H]2c1ccc(O)cc1`, the z-score is reported as -0.641.
Work on `COc1ccc(C(=O)Nc2ccc3c(c2)[C@]2(O[C@@H](CCO)[C@H]([Si](C)(C)c4ccc(OC)cc4)[C@H]2C)C(=O)N3Cc2ccccc2)cc1` yielded a z-score of 0.00933.
`COc1ccc([Si](C)(C)[C@@H]2[C@@H](CCO)O[C@]3(C(=O)N(Cc4ccccc4)c4ccc(N5CCCCC5=O)cc43)[C@H]2C)cc1` showed a z-score of 0.311.
Work on `C#CCNS(=O)(=O)N(C)C` yielded a z-score of 0.563.
In the case of `COCCCNC(=O)[C@]1(CCS(=O)(=O)c2ccccc2)N=C(c2ccc(OCCCO)cc2)O[C@@H]1c1ccccc1`, the z-score is reported as 2.64.
For `CC(=O)NCCCC[C@@H]1NC(=O)[C@@H]2C[C@H](C(=O)NCCCC[N+](C)(C)C)[C@H](c3cccc(OCCO)c3)N2C1=O`, the z-score was -0.851.
`CCCC[C@@H](O)C1=C(COc2ccccc2)Cn2c(=O)n(-c3ccccc3)c(=O)n2[C@H]1CO` gave a z-score of -0.368.
With `C=CCOC(=O)[C@H]1[C@@H]2C(=O)O[C@@H](c3ccccc3)[C@@H](c3ccccc3)N2[C@@H](c2ccc(OCCOC(=O)[C@H]3C[C@H]4C(=O)N[C@@H](CCCCN(C)C)C(=O)N4[C@H]3c3ccc(O)cc3)cc2)[C@]12C(=O)Nc1ccccc12` the z-score was -1.63.
Compound `C=CCNC(=O)[C@H]1[C@@H]2C(=O)O[C@@H](c3ccccc3)[C@@H](c3ccccc3)N2[C@@H](c2ccc(OCCO)cc2)[C@]12C(=O)N(C(=O)OCCOC)c1ccc(C#CC3=CCCCC3)cc12` has a z-score of -0.609.
`COC(=O)[C@@]1(Cc2ccccc2)[C@H]2c3cc(C(=O)N4CCCC4)n(Cc4ccc(OC(F)(F)F)cc4)c3C[C@H]2CN1C(=O)c1ccccc1` gave a z-score of 1.77.
In the case of `COc1ccc([Si](C)(C)[C@H]2[C@H](CCn3cc(CCO)nn3)O[C@@]3(C(=O)N(Cc4cccc(N5C(=O)c6cccc7cccc5c67)c4)c4ccccc43)[C@@H]2C)cc1`, the z-score is reported as 1.6.
Work on `COC(=O)[C@@]1(Cc2ccc(F)cc2)[C@H]2c3cc(C(=O)N4CCCC4)n(Cc4ccccc4)c3C[C@H]2CN1C(=O)c1ccccc1` yielded a z-score of 0.49.
For `CCC[C@@H]1C[C@@]1(CCC)[C@@H](NC(=O)c1ccco1)c1ccc(Cl)cc1`, the z-score was -1.62.
Work on `C[C@@]1([C@@H](NC(=O)c2cccs2)c2ccc(-c3ccccc3)cc2)C[C@H]1C1CCCCC1` yielded a z-score of -0.734.
Compound `O=C1O[C@H](c2ccccc2)[C@H](c2ccccc2)N2[C@H]1[C@@H](C(=O)N1CCN(c3ncccn3)CC1)[C@]1(C(=O)Nc3ccc(C#CCCO)cc31)[C@H]2c1ccccc1OCCO` has a z-score of 0.308.
With `C=C(COC)C(=O)CC[C@H](OC(=O)c1ccccc1-c1ccccc1C(=O)O)c1ccc(CO)o1` the z-score was -1.01.
Compound `COCC(=C=CC[C@@H](O)c1ccccc1OCCO)C[C@@H](O)c1ccccn1` has a z-score of -0.95.
Work on `COC(=O)C(CC#Cc1ccc2c(c1)[C@]1(C(=O)N2)[C@H](c2ccc(OCCO)cc2)N2[C@H](c3ccccc3)[C@H](c3ccccc3)OC(=O)[C@H]2[C@@H]1C(=O)O)C(=O)OC` yielded a z-score of -0.0694.
Work on `COCCCNC(=O)[C@]1(Cc2ccccc2CN=[N+]=[N-])N=C(c2ccc(OCCCO)cc2)O[C@@H]1c1ccccc1CN=[N+]=[N-]` yielded a z-score of 1.31.
`C=C(C(=O)CC[C@H](OC(=O)c1cccnc1)c1ccc(OCCO)cc1)C(C)C` showed a z-score of 0.149.
`CC(C)CNC(=O)[C@@]1(C)c2ccccc2C(=O)N(Cc2ccccc2)[C@H]1c1ccc(CO)cc1` showed a z-score of 0.164.
`CC(C)(C)OC(=O)CC[C@]1(C(=O)O)COC(c2ccc(OCCCO)cc2)=N1` showed a z-score of -0.924.
With `COc1ccc([Si](C)(C)[C@@H]2[C@@H](CC(=O)N(CCO)Cc3ccccc3)O[C@]3(C(=O)N(Cc4ccc(N5CCOC5=O)cc4)c4ccccc43)[C@H]2C)cc1` the z-score was -0.0678.
Compound `CCCCC=C[C@@H](NC(=O)CCc1ccccc1)c1ccccc1` has a z-score of -3.88.
With `C=C(/C(=C/C[C@@H](OC(=O)c1ccncc1)c1ccccc1OCCO)c1cnc2ccccc2c1)C(C)C` the z-score was 0.76.
For `C=C(CCCC)/C(=C/C[C@@H](OC(=O)c1ccncc1)c1ccccc1OCCO)c1cc(C(=O)OC)ccc1OC`, the z-score was 2.84.
`CC(C)N1C(=O)c2ccccc2[C@](C)(C(=O)O)[C@@H]1c1ccc(CO)cc1` showed a z-score of 0.0703.
For `COC(=O)[C@@]1(Cc2ccc(OC)cc2)[C@H]2c3cc(C(=O)N(C)C)n(Cc4cc(C)n(C)n4)c3C[C@H]2CN1C(=O)c1ccccc1`, the z-score was 1.57.
